Results filed as inconclusive are left out. Values without a mark were called inactive. Calls of active or inactive are those of the source. Calls follow the shape of the dose curve; as a rule, active = well fitted inhibition curve with a large enough effect; inconclusive = small, poorly fitted or top-dose-only effect; inactive = flat fitted curve, though single readings scatter.
% is scaled to controls: 0 for no effect and ±100 for the full control effect; potency is read from the fitted curve at half-maximal effect.

The assay relates to HEK293. Briefly: Cytotoxic Profiling of Annotated Libraries Using Quantitative High-Throughput Screening (AID 1296008). Also: nearly all actives have a fitted effect of over 60% in size. The following applies: Five cell lines viability, CellTiter-Glo ATP luminescence, 48-72 h; max response: active compounds read low. In short, it runs like this:
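Cells exposed to compounds for 48 or 72 hr at 37 degrees Celsius. Viability read as ATP-coupled luminescence with CellTiter-Glo after 10 min at room temperature.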
(In general: Cellular ATP, detected with luciferase, serves as a proxy for viable cell number.)
Turning to `CC#CC(=O)N1CCC[C@H]1c1nc(-c2ccc(C(=O)Nc3ccccn3)cc2)c2c(N)nccn12`, the max response was -0.695%.
Same read-out and setting: next, `C[C@@H]1O[C@@H](O[C@H]2[C@H](O[C@H]3[C@H](O[C@H]4CC[C@@]5(C)C(CC[C@]6(C)C5CC=C5[C@@H]7CC(C)(C)C[C@@H](O)[C@]7(C)CC[C@]56C)[C@@]4(C)CO)O[C@H](C(=O)O)[C@@H](O)[C@@H]3O)OC[C@H](O)[C@@H]2O)[C@H](O)[C@H](O)[C@H]1O` (some centres undefined): -4.78%.
For `CN(C)c1nc(NC2CCC(NCCc3ccc(Br)cc3OC(F)(F)F)CC2)nc2ccccc12` (centres undefined), the Potency is 5.17 µM (active).
Regarding `C[C@H](Oc1ccc(S(C)(=O)=O)cc1C(=O)N1CCN(c2ncc(C(F)(F)F)cc2F)CC1)C(F)(F)F`, the max response was -24.7%.
With `Nc1nccn2c(C3CCC(C(=O)O)CC3)nc(-c3cc4cccc(Cl)c4[nH]3)c12` (centres undefined), the Potency was 5.17 µM (active).
In the case of `C[C@H](NC(c1cccc(C[P+](=O)O)c1)[C@H](C)O)c1ccc(Cl)c(Cl)c1` (some centres undefined), the max response is -17.8%.
Same read-out and setting: with `C=C(C(=O)OC)C1C(O)CC2(C)C(=O)CCC(O)(CO)C2C1O` (centres undefined) the figure was -2.27%.
Take `Cc1[nH]nc(C(F)(F)F)c1Cc1sc2c(c1C(=O)N1C[C@](C)(O)CO1)c(=O)n(C)c(=O)n2C(C)C`: the Potency was 0.0517 µM (active).
In the case of `C/C=C/c1ccc2oc(-c3ccc(O)c(OC)c3)c(C)c2c1`, the max response is -4.11%.
With `CC(C)=CCC[C@](C)(O)[C@H]1CC[C@]2(C)[C@@H]1[C@H](O)CC1[C@@]3(C)CC[C@H](O)C(C)(C)[C@@H]3[C@@H](O[C@@H]3O[C@H](CO)[C@@H](O)[C@H](O)[C@H]3O[C@@H]3O[C@H](CO)[C@@H](O)[C@H](O)[C@H]3O)C[C@]12C` (some centres undefined), the max response was -11.9%.
Same read-out and setting: next, `COc1cc2c(cc1OC)N1C(=O)C[C@]34C=CCN5CC[C@@H]2[C@@H](CC3)[C@]514`: -26.4%; `C=CC(C)(O)C(O)CC1C(C)(O)C(O)C(O)C2C(C)(C)CCCC21C` (centres undefined): -10.3%.
Same read-out and setting: next, `CNC(=S)NS(=O)(=O)c1cc(CCNC(=O)c2cc(Cl)ccc2OC)ccc1OC`: 0.225%; `O=C1CC2(CCCC2)[C@H](O)C(=O)N1CCCCN1CCN(c2ncccn2)CC1`: -2.49%.
As for `C=C1CC23CC1CCC2C12OC(=O)C(C)(CCC1O)C2C3C(=O)O` (centres undefined), the max response was 2.62%.
`Cc1cc(Nc2cc(N3CCN(C)CC3)nc(/C=C/c3ccccc3)n2)n[nH]1`: the Potency is 3.66 µM (active).
On the same count and under the same terms, with `CC(C)NCC(C(=O)N1CCN(c2ncnc3c2C(C)CC3O)CC1)c1ccc(Cl)cc1` (centres undefined) the figure was 0.58 µM (active).
Take `CC(=O)c1ccc(O[C@@H]2O[C@H](CO)[C@@H](O)[C@H](O)[C@H]2O)cc1`: the max response is -8.37%.
For the compound `CN(C)CCn1cc(S(=O)(=O)c2cccc(F)c2)c2cccnc21`, the compound was called inactive.
For `C=C1OC2CC(C(=O)O)C=CC2NC1=O` (centres undefined), the max response is 3.15%.
The same measure, in the same setting: next, `O=C(O)c1ccc(CN2CCC(CN[C@@H]3C[C@H]3c3ccccc3)CC2)cc1`: -15.7%.
Regarding `CCc1c(C)nc2c(-c3cnn(-c4cc(CO)ccn4)c3)c[nH]n2c1=O`, the outcome was inactive.
Regarding `CC1C(=O)CC2C3CCC(C(=O)O)C12CC3(C)CO` (centres undefined), the max response was 0.671%.
On to `C[C@H](NC(c1cccc2[nH]c(=O)c(=O)[nH]c12)P(=O)(O)O)c1ccc(Br)cc1` (some centres undefined), for which the max response is 1.8%.
Still for that read-out and setting: with `COC(=O)C12CCC(C)C(C)C1C1=CCC3C4(C)CCC(OC(C)=O)C(C)(C)C4CCC3(C)C1(C)CC2` (centres undefined) the figure was 0.571%; with `CO[C@H]1/C=C/[C@@](C)(O)/C=C/C(=O)O[C@H](C)[C@@H](C)CC/C=C/1C`, -82.6%; with `CC(O)/C=C/C1OC(=O)CC1Nc1ccc(C(=O)O)cc1` (centres undefined), -8.85%.
Turning to `CC/C=C\C/C=C\C/C=C\CCCCCCCC(=O)OCC(O)COC1OC(CO)C(O)C(O)C1O` (centres undefined), the max response is -1.09%.
With `C/C=C1\[C@H](O[C@@H]2O[C@H](CO)[C@@H](O)[C@H](O)[C@H]2O)OC=C2C(=O)OCCc3ccc(O)c(c3)Oc3ccc(cc3)CCOC(=O)C[C@H]21`, the max response is -25.1%.
With `CC(=O)OC[C@@]12C(=O)C[C@@H](C)[C@]3(C[C@@H](c4ccoc4)O[C@H]3OC(C)=O)[C@H]1CCC[C@]21CO1`, the max response was -5.69%.
As to `N[C@@]1(C(=O)O)CC[C@H]2[C@H](C(=O)O)[C@H]21`, the max response is 4.28%.
Take `CC[C@@](C)(Nc1ccnc(-c2c[nH]c3ncccc23)n1)C(=O)NCC(F)(F)F`: the max response was -4.43%.
With `CCOc1cc(N2CCC(O)CC2)ccc1Nc1ncc2c(n1)N(C1CCCC1)CCC(=O)N2C`, the Potency was 5.8 µM (active).
On to `COC1CC(O[C@H]2CC[C@@]3(C)C(=CC[C@]4(O)C3[C@H](OC(C)=O)[C@@H](OC(=O)c3ccccc3)[C@]3(C)[C@@H](C(C)=O)CC[C@@]34O)C2)OC(C)C1OC1CC(OC)C(OC2CC(OC)C(OC3OC(C)C(OC4OC(CO)C(O)C(O)C4O)C(OC)C3O)C(C)O2)C(C)O1` (some centres undefined), for which the max response is 1.75%.
`CC(C)C(CO)Nc1nc(Nc2ccc(C(=O)O)c(Cl)c2)c2ncn(C(C)C)c2n1` (centres undefined): the max response was -4.16%.
On to `CC1OC(O[C@H]2CC[C@@]3(C)C(CC[C@]4(C)C3CC=C3C5CC(C)(C)CC[C@]5(C(=O)OC5OC(CO)C(OC6OC(COC7OCC(O)C(O)C7O)C(O)C(O)C6O)C(O)C5O)CC[C@]34C)C2(C)C)C(O)C(O)C1OC1OCC(OC2OCC(O)C(O)C2O)C(O)C1O` (some centres undefined), for which the max response was 1.98%.
With `CCN1CCN(Cc2ccc(Nc3ncc(F)c(-c4cc(F)c5nc(C)n(C(C)C)c5c4)n3)nc2)CC1`, the Potency was 3.66 µM (active).
With `O=S(=O)(NCC1CC1)c1ccc(Nc2nccc(N3CCCc4cc(O)ccc43)n2)cc1`, the Potency is 1.64 µM (active).
For the compound `CCNC(=O)Nc1ccc(-c2nc3c(c(N4CCOC[C@@H]4C)n2)CCN(c2ncccn2)C3)cc1`, the Potency was 0.184 µM (active).

The values are drawn from PubChem BioAssay (NCATS).
